The panel holds about 83,000 compounds, 20% with a hit somewhere; the sample as a whole holds those more often.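 Interpretation: 100, growth as untreated; towards 0, rising growth inhibition; 0, no net growth; 0 to -100, cell death. Compounds scoring below 10 were considered active.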 The source made the active and inactive calls.
Each compound was assayed on UACC-257 melanoma (assay: NCI-60 one-dose screen, 48 h (100 = growth as untreated, 0 = no growth, -100 = all killed)). Settings: 10 µM unless noted.
For `CC1=C(C)C(=O)C(Nc2ccc(C)cc2)=C(Br)C1=O`, the growth was 93.8% (inactive).
For `Cc1ccc(N2CCN(C3=C(Cl)C(=O)c4ncccc4C3=O)CC2)cc1`, the growth was 29.6% (inactive).
With `COc1ccc2[nH]cc(-c3nc(N)nnc3-c3cn(C)c4ccc(Br)cc34)c2c1` the growth was 46.8% (inactive).
`O=C(/C=C/c1ccccc1Cl)Nc1ncc(Cc2cc(Cl)ccc2Cl)s1` was tested, and the growth was 61.5% (inactive).
In the case of `CN(C)S(=O)(=O)c1ccc(-c2nc(C(Cl)Cl)nc3cc(-c4ccc(F)cc4)nn23)cc1`, the growth is reported as 52.4% (inactive).
With `Fc1ccc(-c2cn3c(-c4c[nH]c5ccc(Br)cc45)csc3n2)cc1` the growth was 93.5% (inactive).
In the case of `C#Cc1nc(/C=C/CCCCCCC(=O)NO)cs1`, the growth is reported as 56.6% (inactive).
In the case of `C#C[C@]1(O)CC[C@H]2[C@@H]3CC=C4c5sc(Nc6ncccc6C)nc5CC[C@]4(C)[C@H]3CC[C@@]21C`, the growth is reported as -35.8% (active).
In the case of `CC(C)=CCC[C@](C)(O)[C@H]1CC[C@]2(C)[C@@H]1CC[C@@H]1[C@@]3(C)CC[C@H](N)C(C)(C)[C@@H]3CC[C@]12C`, the growth is reported as 94% (inactive).
`Cc1cc2nc3c4cc(C#N)ccc4n(CCN(C)C)c3nc2cc1C` was tested, and the growth was -25.5% (active).
In the case of `N#Cc1c(-c2cccs2)cc(-c2cnccn2)nc1SCC(=O)N/N=C/c1ccncc1`, the growth is reported as 107% (inactive).
With `CCOC(=O)c1cccc(NC2=C(Cl)C(=O)C(C)=C(C)C2=O)c1` the growth was 93.3% (inactive).
In the case of `c1ccc(-c2cn3c(-c4c[nH]c5ccccc45)csc3n2)cc1`, the growth is reported as 54.2% (inactive).
For `Cc1cc(Br)ccc1-n1cc(C#N)c(N)c1C(=O)c1ccc(Br)cc1`, the growth was 103% (inactive).
With `Cn1cc(-c2cc3ncnc(Nc4ccc(NC(=O)Nc5cc(C(C)(C)C)on5)cc4)c3s2)cn1` the growth was 25.3% (inactive).
For `Nc1cc(C(=O)N/N=C\c2ccc(OC(F)F)c(OC3CCCC3)c2)nn1CC(O)c1ccccc1` (stereo not given), the growth was 104% (inactive).
With `COc1ccc(C2CC(c3cccc(OCCCCOc4cccc(C5=NOC(c6ccc(OC)cc6)C5)c4)c3)=NO2)cc1` (stereo not given) the growth was 96.9% (inactive).
For `O=C(COc1ccc(/C=C2\C(=O)Nc3ccc(Cl)cc32)cc1)Nc1ccc(Cl)cc1`, the growth was 82.5% (inactive).
With `Cn1cc(-c2nnc(N)nc2-c2c[nH]c3ccc(F)cc23)c2cc(Br)ccc21` the growth was 50.9% (inactive).
For `C[C@H](Nc1ncnc2ccc(-c3cnc(Cl)c(NS(C)(=O)=O)c3)cc12)c1ccccc1`, the growth was -18.4% (active).
In the case of `O=C(CSc1nc2ccccc2c(=O)n1CCc1ccccc1)Nc1ccc(S(=O)(=O)Nc2ccc(Cl)nn2)cc1`, the growth is reported as 99.3% (inactive).
In the case of `NS(=O)(=O)c1ccc(Nc2nc(N/N=C/C=C/c3ccccc3)nc(Nc3ccccc3)n2)cc1`, the growth is reported as 79.2% (inactive).
For `O=C1[C@H]2Cc3c([nH]c4ccccc34)[C@H](c3ccc(Br)cc3)N2C(=O)CN1C1CCN(CC2CCCCC2)CC1`, the growth was 97.4% (inactive).
With `CCc1cc2c(cc1Cl)nc1c(=O)[nH]c(=O)nc-1n2CCOCC(C)(C)C` the growth was 73.3% (inactive).
In the case of `COc1ccc(-c2nc(C#N)c(N3CCC(S(=O)(=O)N4CCOCC4)CC3)o2)cc1`, the growth is reported as 109% (inactive).
With `COC(=O)c1ccc(NC2=C(Cl)C(=O)c3nc(C)ccc3C2=O)cc1` the growth was 78.1% (inactive).
`Cc1ccccc1N1CCN(C2=C(Cl)C(=O)c3ncccc3C2=O)CC1` was tested, and the growth was 21.7% (inactive).
`CC[C@]12C=CCN3CC[C@@]4(c5ccc(OC)cc5N(C)[C@H]4[C@@](O)(C(=O)OC)[C@@H]1OC(=O)CCN1CCc4ccccc4C1)[C@@H]32` was tested, and the growth was 100% (inactive).
In the case of `Cc1nc(N)sc1-c1csc(Nc2ccc(C(F)(F)F)cc2)n1`, the growth is reported as 37.2% (inactive).
`Cn1cc(-c2nnc(N)nc2-c2c[nH]c3ccc(Br)cc23)c2cc(Br)ccc21` was tested, and the growth was 108% (inactive).
With `C#C[C@]1(O)CC[C@H]2[C@@H]3CC=C4c5sc(N(C)c6ccccc6)nc5CC[C@]4(C)[C@H]3CC[C@@]21C` the growth was 90.8% (inactive).
In the case of `NS(=O)(=O)c1ccc(Nc2nc(Nc3ccccc3)nc(N3N=C(c4ccc(Cl)cc4)CC3c3ccc(Cl)cc3)n2)cc1` (stereo not given), the growth is reported as 65.8% (inactive).
For `O=C(CCCCCCN1CC(=O)N2[C@@H](c3ccc(Cl)s3)c3[nH]c4ccccc4c3C[C@H]2C1=O)NO`, the growth was 53.4% (inactive).
With `CCCCc1nc2c(N)nc3ccccc3c2n1Cc1cccc(CN)c1` the growth was -62.3% (active).
In the case of `N#C/C(=C\c1ccc(-c2ccc(Cl)c(Cl)c2)o1)C(=O)Nc1ncc(Cc2ccc(Cl)cc2)s1`, the growth is reported as 78.2% (inactive).
For `O=C(Nc1ccc(Cl)c(C(F)(F)F)c1)Nc1ccc2oc(=O)ccc2c1`, the growth was 64.4% (inactive).
With `COc1ccc2[nH]cc(/C=N/Nc3ccnc4cc(Cl)ccc34)c2c1` the growth was -84.2% (active).
For `O=C1Nc2ccccc2/C1=C/c1ccc(OCC(=O)c2ccccc2)cc1`, the growth was 105% (inactive).
`NS(=O)(=O)c1nnc(/N=C/c2c(O)[nH]c3ccccc23)s1` was tested, and the growth was 107% (inactive).
With `COc1cc(/C=C2/C(=O)Nc3ccc(Cl)cc32)ccc1OCc1ccc(Cl)cc1` the growth was 102% (inactive).
